Measured values published in publication PMC5540273 (PLoS ONE, 2017).

Test system: ABL1-nonphosphorylated
Conditions: concentration: 1 μM, replicates: in singlicate; n = 1
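Also: KINOMEscan kinase panel screen.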

Row | Structure (SMILES) | %Inh [%]
1 | Clc1ccc(-c2nn3ncccc3c2-c2ccnc(Nc3ccc4c(c3)OCCO4)n2)cc1 [GW829116] | 61
2 | O=C(Nc1cccc(-c2nn3ccccc3c2-c2ccnc(Nc3cccc(F)c3)n2)c1)c1c(F)ccc(F)c1Cl [GSK357952] | 26
3 | COC(=O)Nc1nc2ccc(Oc3ccc(NC(=O)Nc4cc(C(F)(F)F)ccc4F)cc3)cc2n1C.Cl [GW692089] | 98.4
4 | O=C(Nc1cccc(-c2nn3ncccc3c2-c2ccnc(Nc3ccccc3)n2)c1)c1c(F)cccc1F [GSK198271] | 60
5 | CN1CCN(CCCNc2nccc(-c3c(-c4ccc(F)cc4)nn4cc(C(F)(F)F)ccc34)n2)CC1 [GW621581] | 0

Test system: ABL1-phosphorylated
Conditions: concentration: 1 μM, replicates: in singlicate; n = 1

Row | Structure (SMILES) | %Inh [%]
6 | Cc1ccc(C(=O)N2CC[C@@H](O)C2)cc1-n1c(C)cc(OCc2ccc(F)cc2F)c(Br)c1=O | 90.5
7 | c1ccc(Oc2ccc(Nc3ccnc4cc(-c5ccc(CNCCN6CCOCC6)o5)ccc34)cc2)nc1 [GW567145] | 12
8 | CC(C)c1nc(-c2cccc(NS(=O)(=O)c3c(F)cccc3F)c2F)c(-c2ccnc(Nc3ccc(N4CCOCC4)nc3)n2)s1 [GSK2008607] | 99.3
9 | c1ccc(-c2cnc3nccnn23)cc1 [AH20685] | 0
10 | CCn1c(-c2nonc2N)nc2c(C#CC(C)(C)O)nc(OC[C@H](N)c3ccccc3)cc21 [GSK943949] | 0
11 | CSc1cccc2c(-c3ccncn3)c(-c3ccc(F)cc3)nn12 [GW514786] | 0
12 | FC(F)(F)c1ccc(/C=C/c2cncnc2Nc2ccc3[nH]c(Cc4ccccc4)nc3c2)cc1 [GW709199] | 19
13 | C[C@@H](Oc1cc(-n2cnc3cc(-c4ccnc(NCCS(C)(=O)=O)c4)ccc32)sc1C(N)=O)c1ccccc1Cl [GSK907232] | 0
14 | O=C(Nc1n[nH]c2cc(-c3ccoc3)ccc12)C1CC1 [SB-738481] | 0
15 | CC(C)(C)c1ccc2nccc(Nc3cccc(O)c3)c2c1 [GW856795] | 85
16 | Cl.Cl.NCC(NC(=O)c1cc(-c2ccccc2)c(-c2ccnc3[nH]ccc23)s1)c1ccccc1 (stereo not drawn) [GSK1321561] | 90
17 | CCc1ccc(-c2ccc3c(c2)-c2c(cnn2C)S(=O)(=O)N3C)cc1 | 0
18 | Cl.Cl.NCC(NCc1ccc(-c2ccnc3[nH]ccc23)s1)c1ccccc1 (stereo not drawn) [GSK1321565] | 0
19 | Cl.NC(=O)c1cccc(Nc2nccc(Nc3ccc(Oc4c(Cl)cccc4Cl)c(Cl)c3)n2)c1 [GW659009] | 0
20 | Cc1ccc(C)c(NC(=O)NC2CCN(c3ccnc(Nc4ccc(F)cc4)n3)C2)c1 (stereo not drawn) [GSK1379720] | 0
21 | COC(=O)Nc1nc2cc(Oc3ccc(NC(=O)Nc4cc(C(F)(F)F)ccc4F)cn3)ccc2[nH]1.Cl.Cl [GW681170] | 74
22 | Cn1cc(-c2[nH]c3cc(NC(=O)[C@H](N)C4CCCCC4)cc4c3c2C=NNC4=O)cn1 | 97.5
23 | CCn1c(-c2nonc2N)nc2c(C#CC(C)(C)O)ncc(OCCCCN)c21.O=C(O)C(F)(F)F.O=C(O)C(F)(F)F [GSK507274] | 4
24 | NCCCC(NC(=O)c1cc(Br)c(-c2ccnc3[nH]ccc23)s1)c1ccccc1.O=C(O)C(F)(F)F.O=C(O)C(F)(F)F (stereo not drawn) [GSK1287544] | 0

Row | Structure (SMILES) | %Inh [%]
25 | Cc1ccc(C(=O)Nc2ccc(Nc3ccnc4cc(-c5nccs5)ccc34)cc2O)cc1.Cl [GW494702] | 12
26 | CN(C)S(=O)(=O)c1cc(-c2ccc3nccc(-c4cccc(S(N)(=O)=O)c4)c3c2)cnc1N [GSK1669921] | 0
27 | COc1ccc(Nc2nccc(NCCNC(=O)c3cc4ccccc4s3)n2)cc1 [GSK1379896] | 0
28 | Cc1ccc(F)c(C(=O)Nc2cccc(-c3nn4ccccc4c3-c3ccnc(Nc4cccc(F)c4)n3)c2)c1F [GSK361061] | 0
29 | Nc1n[nH]c2cnc(-c3ccccc3)cc12 [SB-642124] | 0
30 | Cc1cccc(NC(=O)Nc2ccc(Oc3ncnc4ccn(C)c34)cc2)c1 | 23
31 | COc1cc2c(cc1OCCN1CCNCC1)ncc1c3ccc(C#N)cc3[nH]c21 | 55
32 | Fc1ccc(-c2ncn(C3CCNCC3)c2-c2ccnc(Oc3ccc(-c4ccccc4)cc3)n2)cc1 [SB-245391] | 16
33 | CC(=O)Nc1nc2cnc(Nc3cc(NC(=O)c4cccc(C5(C#N)CC5)c4Cl)ccc3C)nc2s1 | 59
34 | O=C(O)C(F)(F)F.O=C(O)C(F)(F)F.O=c1[nH]ccc2nc(N[C@@H]3CCCNC3)nc(Nc3ccc(S(=O)(=O)N4CCOCC4)cc3)c12 [GSK2177277] | 84
35 | Oc1cc(Nc2ccnc3cc(I)ccc23)ccc1F [GW552771] | 99.6
36 | COc1cccc(C(=O)Nc2cccc(Oc3ccc4nc(NC(=O)C5CC5)cn4n3)c2)c1 | 99.7
37 | O=C(Nc1cccc(Oc2ccc3nc(NC(=O)C4CC4)cn3n2)c1)c1ccccc1C(F)(F)F | 90
38 | Clc1ccc(-c2nn3ncccc3c2-c2ccnc(Nc3ccc4c(c3)OCCO4)n2)cc1 [GW829116] | 7
39 | O=C(Nc1cccc(-c2nn3ccccc3c2-c2ccnc(Nc3cccc(F)c3)n2)c1)c1c(F)ccc(F)c1Cl [GSK357952] | 0
40 | COC(=O)Nc1nc2ccc(Oc3ccc(NC(=O)Nc4cc(C(F)(F)F)ccc4F)cc3)cc2n1C.Cl [GW692089] | 49
41 | O=C(Nc1cccc(-c2nn3ncccc3c2-c2ccnc(Nc3ccccc3)n2)c1)c1c(F)cccc1F [GSK198271] | 6
42 | CN1CCN(CCCNc2nccc(-c3c(-c4ccc(F)cc4)nn4cc(C(F)(F)F)ccc34)n2)CC1 [GW621581] | 0
